This is part of a sample that, as a whole, favours compounds with a hit. Of some 83,000 tested, about 20% had one in any assay.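 In brief: 96-well plates, 48 h treatment, single concentration, percent growth endpoint.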 Unmarked numbers belong to inactive results. Calls of active or inactive are those of the source. Rule for the calls: active = growth percent below 10; inactive = the rest.

The assay has as its system HCC-2998 colon. The assay can be described thus: NCI-60 one-dose screen, 48 h (100 = growth as untreated, 0 = no growth, -100 = all killed). Particulars: 10 µM unless noted.
In the case of `O=C1[C@@H]2Cc3c([nH]c4ccccc34)[C@H](c3ccc(Br)cc3)N2C(=O)CN1C1CCN(Cc2c(Cl)cccc2Cl)CC1`, the growth was 101%.

Turning to `O=C1/C(=C/C=C/c2ccco2)SC(=S)N1Cc1ccccc1`, the growth was 99.7%.

`O=C(COc1ccc(/C=C2\C(=O)Nc3ccc(Cl)cc32)cc1)Nc1ccc(Cl)cc1`: the growth was 89%.

Take `N#C/C(=N\Nc1ccc(F)cc1)C(=O)Nc1cc(-c2ccccc2)nn1-c1ccccc1`: the growth was 19.5%.

Regarding `Clc1ccc2c(N/N=C/c3c[nH]c4ccccc34)ccnc2c1`, the growth was -92.3% (active).

Take `CN1CCN(Cc2ccc(NC(=O)c3cncc(C#Cc4cnc5ccc(NCCO)nn45)c3)cc2C(F)(F)F)CC1`: the growth was -8.28% (active).

In the case of `C#CCOc1ccc(/C=N/Nc2nc(-c3ccc(OC)cc3)cs2)cc1`, the growth is 103%.

As to `Cc1ccc(/C(N)=N/C(N)=N/c2nc3ccccc3s2)cc1`, the growth was 104%.

Turning to `CC(=O)Nc1cc(N2CCOCC2)c2nc(NC(=O)c3[nH]c(C)c(Cl)c3Cl)sc2c1`, the growth was 109%.

For the compound `CN(C)c1ccc(/C=N/Nc2nc(N/N=C/c3ccc(N(C)C)cc3)nc(N3CCCCC3)n2)cc1`, the growth is 103%.

On to `N#Cc1c(-c2cccs2)cc(-c2cnccn2)nc1SCC(=O)N/N=C/c1ccc(Cl)cc1`, for which the growth is 119%.

In the case of `COc1ccc(OC)c(NC(=O)CCCCCCNC(=O)C(O)(O)C(F)(F)F)c1`, the growth was 51.5%.

Consider `C/C(=N/N)c1nnn(-c2ccc(Br)cc2)c1C`, for which the growth is 107%.

On to `CC(C)NC(=O)c1cc(-c2ccc(NC(=O)Nc3ccc(F)c(C(F)(F)F)c3)cc2)nc2cccnc12`, for which the growth was 115%.

For `COc1cc(C(C)=C(c2ccc(OCCN(C)C)cc2)c2ccc(OCCN(C)C)cc2)ccc1F`, the growth is 100%.

For the compound `CN1CCN(CC#CCn2c3c(c4ccccc42)C[C@]2(C)[C@H]4CC=C5[C@@H]6CC(C)(C)CC[C@]6(C(=O)N6CCOCC6)CC[C@@]5(C)[C@]4(C)CC[C@H]2C3(C)C)CC1`, the growth is 85.4%.

In the case of `COc1cc(/C=C2/C(=O)Nc3ccc(Cl)cc32)ccc1OCc1ccc(Cl)cc1`, the growth was 107%.

As for `Cc1[nH]c(C(=O)Nc2ccccc2OCc2cccc(C(=O)NC3CCCNC3)c2)c(Cl)c1Cl` (stereo unspecified), the growth was -90% (active).

In the case of `O=S(=O)(NCCCNc1nccc(-c2[nH]c(-c3ccccc3)nc2-c2ccc(F)c(O)c2)n1)c1ccccc1`, the growth was 126%.

In the case of `COc1ccc(Cn2cc(C#N)c(N)c2C(C)=O)cc1`, the growth is 107%.

As to `CC(Nc1ncnc2ccc(-c3cnc4cnccn34)cc12)c1ccccc1` (stereo unspecified), the growth is 80.7%.

On to `O=C(NCCNc1cc(-c2cn(-c3ccccc3)nc2-c2cccc(O)c2)ccn1)Nc1cc(C(F)(F)F)cc(C(F)(F)F)c1`, for which the growth is 96.2%.

Regarding `C#CCN(C)CCCOc1ccc(NC(=O)CCCCCCC(=O)NO)cc1Cl`, the growth is 12.9%.

Take `O=C(CSc1nnc(-c2ccc(Cl)cc2)n1-c1ccccc1)Nc1ccc(Cl)cc1`: the growth was 70.1%.

On to `CN1CCN(Cc2ccc(/C=N/Nc3ccnc4cc(Cl)ccc34)cc2)CC1`, for which the growth was 67.8%.

With `N#Cc1c(-c2cccs2)cc(-c2cnccn2)nc1SCC(=O)N/N=C/c1cccs1`, the growth was 43.1%.

As to `CCCCCCN1C=C/C(=C\C(=O)n2ccc3ccccc32)c2ccccc21`, the growth is 34.6%.

Turning to `CC(C)(C)Nc1nc2c(OCCc3ccccc3)cccn2c1-c1cccc(Oc2ccccc2)c1`, the growth was 21.3%.

Regarding `Cn1cc(-c2nnc(N)nc2-c2c[nH]c3ccc(F)cc23)c2cc(Br)ccc21`, the growth is 53.6%.

For `CN1CCN(c2ccc(Nc3nc(NCCCNS(=O)(=O)c4cccc(F)c4)c4sccc4n3)cc2)CC1`, the growth is 37.9%.

Take `CNC(=O)c1cc(-c2ccc(NC(=S)Nc3cccc(C(F)(F)F)c3)cc2)nc2cccnc12`: the growth was 116%.

Turning to `NC(N)=NS(=O)(=O)c1ccc(N=Nc2c(N)nn(-c3ccc([N+](=O)[O-])cc3[N+](=O)[O-])c2N)cc1`, the growth was 113%.

Consider `N#Cc1c(-c2cccs2)cc(-c2cnccn2)nc1SCC(=O)N/N=C/c1ccncc1`, for which the growth is 109%.

Take `CCN(CC)c1ccc(/C=N/NC(=O)c2ccc(NS(C)(=O)=O)cc2)cc1`: the growth was 45.7%.

Consider `CCCCCC[n+]1ccc(SCC(=O)n2ccc3ccccc32)c2ccccc21`, for which the growth was 92.8%.

On to `O=C(/C=C/c1cccc(F)c1)c1cccc(OCCCOc2cccc(C(=O)/C=C/c3cccc(F)c3)c2)c1`, for which the growth was 44.2%.

(Values after PubChem BioAssay (NCI).)
